This is a sample that favours compounds with a hit; in the whole collection about 2.6% have one here.
Ba/F3 V617F tox = reduce viability of Ba/F3 cells dependent on JAK2V617F. Ba/F3 EpoR-JAK2V617F viability, ATP luminescence. inhibition, % at 5.6 µM. 220,000 compounds, 1.1% hits. AID 1446;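 active = inhibition above the campaign mean plus 3 SD over all tested compounds, cut at about 24% in these data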;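 also: cytokine-independent growth of Ba/F3 cells driven by EpoR plus mutant JAK2; 0% = DMSO-treated cells and 100% = JAK inhibitor I control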
BaF3 parental = reduces parental Ba/F3 cell viability, JAK2V617F counter-screen. CellTiter-Glo ATP luminescence. inhibition, % at 5.6 µM. 220,000 compounds, 1.1% hits;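 active = inhibition above a per-campaign cutoff, the mean inhibition of all tested compounds plus 3 SD, cut at about 27% in these data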;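 also: 0% = DMSO wells and 100% = JAK Inhibitor I control wells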
FID counter = displaces DNA intercalator in HCV helicase counter-screen | AID 1845 | inhibition, % at 7.9 µM | DNA fluorescent intercalator displacement, fluorescence | 290,000 compounds, 0.17% hits; in the data active = inhibition above about 37%;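 also: 0% = vehicle and 100% = reference compound; higher means more ethidium bromide displaced from hairpin DNA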
GPR7 antag = blocks human GPR7 receptor signaling; P48145; GPR7-expressing cells, fluorescence antagonist assay; inhibition, % at 4.4 µM; 290,000 compounds, 1.1% hits; AID 1861; in the data active = inhibition above about 16%, passing the limit was not always enough;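 also: cells stimulated with the agonist NPW; 0% = agonist with vehicle and 100% = vehicle without agonist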
Target sequence (P48145 whole entry, looked up): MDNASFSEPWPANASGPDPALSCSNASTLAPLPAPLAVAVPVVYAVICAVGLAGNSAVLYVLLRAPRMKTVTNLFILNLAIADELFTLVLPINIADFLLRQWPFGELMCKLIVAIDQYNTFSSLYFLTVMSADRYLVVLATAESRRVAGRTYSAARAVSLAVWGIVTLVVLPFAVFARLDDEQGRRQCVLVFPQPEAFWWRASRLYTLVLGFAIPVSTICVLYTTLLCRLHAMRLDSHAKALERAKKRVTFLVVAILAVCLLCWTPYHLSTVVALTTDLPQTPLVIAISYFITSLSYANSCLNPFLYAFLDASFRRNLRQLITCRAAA
IEC-6 cytotox = counter-screen for KLF5 inhibitors: cytotoxicity in IEC-6 cells; IEC-6 cytotoxicity, luminescence viability; inhibition, % at 5 µM; 290,000 compounds, 0.78% hits; AID 1825;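 also: 0% = plate median of test compound wells and 100% = cytotoxic reference compound wells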
KLF5 inh = suppresses KLF5 promoter-driven expression; 290,000 compounds, 0.23% hits; DLD-1 KLF5 promoter-luciferase reporter, luminescence; inhibition, % at 5 µM;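 active = inhibition above a per-plate limit of that plate's mean compound inhibition plus 3 SD, cut at about 60% in these data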;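 also: 0% = DMSO wells and 100% = LY294002 at 200 µM; higher means less KLF5 promoter-driven luciferase light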
GPR7 antag conf = confirmation of human GPR7 antagonists; shares compounds with GPR7 antag; GPR7-expressing cells, calcium fluorescence antagonist mode; inhibition, % at 4.4 µM; 2,400 compounds, 52% hits; AID 1952; in the data active = inhibition above about 24%;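 also: stimulated with the GPR7 agonist NPW; 0% = agonist plus vehicle and 100% = vehicle alone without agonist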
MCHR1 antagonist = MCHR1 (human) antagonism in GPR7 counter-screen | shares compounds with GPR7 antag | MCHR1-expressing cells, fluorescence antagonist assay | inhibition, % at 4.4 µM | 2,400 compounds, 62% hits | AID 2148;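 also: 0% = vehicle with agonist and 100% = vehicle without agonist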
The depositor's hits bear a star; . = not tested or not shown. Rule as the data show it, unless noted: active = inhibition above about 22%; inactive = the rest.

SMILES	Ba/F3 V617F tox	BaF3 parental	FID counter	GPR7 antag	IEC-6 cytotox	KLF5 inh	GPR7 antag conf	MCHR1 antagonist
COc1ccc(CCNC(=O)CNS(=O)(=O)c2ccc(Br)s2)cc1OC	-4.8	-0.9	-12.5	-3.6	-2.0	1.0	.	.
O=C(CSc1nc2scc(-c3ccco3)c2c(=O)n1-c1ccccc1)NCC1CCCO1 (configuration not stated)	-4.8	5.6	-50.8	-8.2	-10.6	-21.2	.	.
COc1ccc(/C=C/C(=O)NC(=S)NNC(=O)c2cc(OC)c(OC)c(OC)c2)cc1	-3.0	2.0	-24.2	0.6	6.1	-20.1	.	.
NS(=O)(=O)c1cccc(NC(=O)COC(=O)CC2CC3CCC2C3)c1 (configuration not stated)	7.8	14.4	24.9	36.4*	9.5	-18.9	-6.0	-6.2
O=C(COC(=O)c1ccc(S(=O)(=O)NCc2ccco2)cc1)Nc1ccc(OC(F)F)cc1	-0.2	6.2	-2.1	4.2	2.9	-11.0	.	.
N#CC(C#N)=C1C=C2C=C(N3CCOCC3)CCC2CC1 (configuration not stated)	-5.9	-0.6	8.8	34.1*	3.7	-4.9	82.4*	96.5*
CCOC(=O)N1CCC(N(CCCOC)C(=O)Nc2cccc(OC)c2)CC1	-3.3	0.2	-23.6	1.7	-1.3	-9.5	.	.
O=C(Nc1nnc(Cc2ccc([N+](=O)[O-])cc2)s1)Nc1ccccc1F	-2.1	4.5	-2.6	-5.4	0.6	-33.2	.	.
N#Cc1cc(Cl)c(N2CCOCC2)cc1C#N	1.6	2.8	-7.4	-9.8	6.5	-15.6	.	.
CC1(C)CC(NCCN2CCN(C3=CC(=C(C#N)C#N)CC(C)(C)C3)CC2)=CC(=C(C#N)C#N)C1	-0.8	0.9	-4.2	-4.0	0.4	-17.7	.	.
C/C(=N\N=C1\NC(=O)C(Cc2ccccc2)S1)c1ccccc1 (configuration not stated)	0.2	5.9	-14.2	0.4	1.8	-18.7	.	.
CC(C)C[C@@H](CC#N)N1CCN(CCc2ccccc2)CCC1=O	.	.	-2.3	-5.1	-3.0	-14.2	.	.
COc1cccc(NC(=O)CN(C)C(=O)c2cccc(S(=O)(=O)N3CCN(c4ccccc4)CC3)c2)c1	.	.	-36.5	24.2*	-1.8	-38.0	15.9	39.0*
COc1ccc(-c2nnn(CC(=O)NCc3ccc4c(c3)OCO4)n2)cc1OC	-1.3	2.1	-0.7	22.3*	1.3	-23.4	-0.4	1.5
O=C(CNS(=O)(=O)c1ccc([N+](=O)[O-])cc1)N/N=C\c1ccc(O)cc1	.	.	-4.3	40.6*	2.3	-33.8	46.2*	34.4*
N#CC(C#N)=C1C=C2C=C(N3CCCCCC3)CCC2CC1 (configuration not stated)	2.2	6.4	-7.8	71.7*	0.3	-16.0	96.7*	109.8*
O=C(CN1C(=O)NC2(CCCCCCC2)C1=O)NC(=O)NCc1ccco1	1.2	0.3	-25.0	-0.4	13.7	3.5	.	.
COc1ccc(C(CCNCc2ccc(OC)c(OC)c2)c2ccc(F)cc2)cc1 (configuration not stated)	1.7	-0.2	22.0	30.9*	-2.4	-2.0	51.8*	79.9*
CC(C)C(OC(=O)c1cccs1)C(=O)NCCc1ccccc1 (configuration not stated)	.	.	-23.7	5.2	-3.3	-0.6	.	.
Cc1cccn2c(CN(C)CCC3CCCCO3)c(C(=O)N3CCCCC3)nc12 (configuration not stated)	-2.9	-0.2	10.5	38.1*	7.4	-29.6	-4.9	17.7
CC1CCN(CC(O)COC2CC(C)CCC2C(C)C)CC1 (configuration not stated)	-2.4	2.7	21.2	23.4*	-4.3	20.3	17.7	14.7
Cc1cc(SCc2ccc([N+](=O)[O-])cc2)nc(=O)[nH]1	.	.	-9.2	26.2*	-8.4	-24.1	4.0	3.6
O=C(CNS(=O)(=O)c1ccc([N+](=O)[O-])cc1)N/N=C/c1ccc(O)cc1O	.	.	3.0	41.0*	4.6	-9.9	64.3*	44.5*
Cn1c(SCC(=O)NCC2CCCO2)nnc1-c1cccc(NC(=O)c2ccccc2F)c1 (configuration not stated)	5.4	9.0	-26.6	-6.0	2.3	-24.5	.	.
CCCc1cc(=O)n2[nH]c(C(F)(F)F)nc2n1	-1.9	4.1	1.6	-1.4	-1.9	-11.5	.	.
SMILES	Ba/F3 V617F tox	BaF3 parental	FID counter	GPR7 antag	IEC-6 cytotox	KLF5 inh	GPR7 antag conf	MCHR1 antagonist
Cc1ccc(OCC(=O)N(Cc2ccccc2)c2ccccn2)cc1	6.7	11.6	-19.5	-6.8	-1.6	6.0	.	.
CCCCN(C)C(=O)c1nc2ccccn2c1CN1CCN(C/C=C/c2ccccc2)CC1	-1.2	0.9	10.2	26.3*	-9.3	-14.1	29.4*	20.8
CC(C)(C)n1nnnc1C(c1ccccn1)N(Cc1ccccc1)Cc1ccc(Cl)cc1 (configuration not stated)	-2.4	1.9	-24.5	-0.7	5.1	3.2	.	.
COCCn1c(-c2ccccc2)csc1=Nc1cccnc1	-3.0	15.3	-26.3	-4.3	7.3	12.9	.	.
COC(=O)c1c(NC(=O)COC(=O)Cn2cnc3ccccc32)sc(C)c1C	-2.5	0.9	2.6	2.4	10.9	-2.4	.	.
CN(CC(=O)Nc1cccc(C(F)(F)F)c1)Cc1ccccc1	.	.	13.7	26.2*	-1.6	-0.9	24.0*	35.1*
CCOC(=O)c1c(C)[nH]c(C(=O)CN2C(=O)NC3(CCCC3)C2=O)c1C	-2.9	-1.0	-20.8	-20.9	1.2	-26.4	.	.
CCN(CC)CCNC(=O)c1ccc(NC(=O)c2cn(-c3ccccc3)nc2-c2cccs2)cc1	-0.1	5.8	29.2	22.2*	6.9	-43.2	34.5*	44.6*
CCC(C)NC(=S)Nc1ccccc1 (configuration not stated)	2.2	-2.4	-1.0	-6.3	-0.1	-16.0	.	.
O=S(=O)(NCC(c1ccccc1)N1CCNCC1)c1ccc(Cl)cc1 (configuration not stated)	4.9	8.5	20.7	5.8	0.7	5.2	.	.
CC(=O)Nc1ccc(S(=O)(=O)NCc2nc(-c3cccc(C)c3)no2)cc1	.	.	1.0	24.4*	-6.5	-14.3	-0.2	0.5
Cc1cc(NC(=O)COC(=O)c2oc3c(Cl)cccc3c2C)no1	5.0	10.1	-6.3	27.1*	6.5	-8.3	22.1	36.6*
CC1(C)Cc2ccccc2C(COc2ccccc2)=N1	.	.	-10.6	25.6*	0.2	-40.6	-1.1	-0.3
O=C(COC(=O)[C@H](Cc1ccccc1)NC(=O)c1cccs1)Nc1c(Cl)cccc1Cl	8.8	-3.9	-14.4	23.2*	4.7	-5.8	19.9	31.6*
COc1cc(/C=C/C(=O)OCC(=O)NCCc2ccccc2)ccc1OC(F)F	.	.	-31.7	-24.4	-2.9	-17.9	.	.
COC(=O)COc1ccc(-c2ccc(F)cc2)cc1C=O	-2.8	4.1	9.6	32.8*	14.0	8.8	31.0*	34.9*

Source: PubChem BioAssay
